Laboratory results from PubChem BioAssay (NCATS).
Inconclusive results are not listed. Active and inactive are the calls of the source. Calls follow the shape of the dose curve; as a rule, active = well fitted inhibition curve with a large enough effect; inconclusive = small, poorly fitted or top-dose-only effect; inactive = flat fitted curve, though single readings scatter.

Experiments:
Assay in all cases: qHTS profiling for inhibitors of Plasmodium falciparum proliferation (AID 504749); also: nearly all actives have a fitted effect of over 60% in size
Details in all cases: P. falciparum in erythrocytes, SYBR Green DNA, 72 h; series mostly up to 28.7 µM
ATS189 = test system: ATS189
How it was run: (§1)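 SYBR Green fluorescence (ex 485 nm, em 535 nm) reports parasite DNA after 72 h compound exposure of infected red cells at 0.3% parasitemia, 2.5% hematocrit; signal normalized to 0.29 uM artemisinin and vehicle wells.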

CP185 = test system: CP185
How it was run: as §1

CP191 = test system: CP191
How it was run: as §1

CP192 = test system: CP192
How it was run: as §1

CP201 = test system: CP201
How it was run: as §1

CP237 = test system: CP237
How it was run: as §1

CP238 = test system: CP238
How it was run: as §1

CP247 = test system: CP247
How it was run: as §1

CP262 = test system: CP262
How it was run: as §1

CP265 = test system: CP265
How it was run: as §1

CP268 = test system: CP268
How it was run: as §1

CP286 = test system: CP286
How it was run: as §1

CP305 = test system: CP305
How it was run: as §1

CP335 = test system: CP335
How it was run: as §1

DIV30 = test system: DIV30
How it was run: as §1

Dd2 = test system: Dd2
How it was run: as §1

HB3 = test system: HB3
How it was run: as §1

P94_40 = test system: P94_40
How it was run: as §1

TAB109 = test system: TAB109
How it was run: as §1

TAB113 = test system: TAB113
How it was run: as §1

Measured: Potency
Potency is read from the fitted curve at half-maximal effect.

CCN1C[C@]2(COC)[C@H](O)C[C@H](OC)[C@]34C1C([C@H](OC)[C@H]23)[C@]1(OC(C)=O)C2[C@@H](OC(=O)c3ccccc3)C(O)(C[C@H]24)[C@@H](OC)[C@@H]1O
inactive: ATS189 | CP185 | CP191 | CP192 | CP201 | CP237 | CP238 | CP247 | CP262 | CP265 | CP268 | CP286 | CP305 | CP335 | DIV30 | Dd2 | HB3 | P94_40 | TAB109 | TAB113

O=C(O)c1ccccc1-c1c2cc(Br)c(=O)cc-2oc2[c]([Hg])c(O)c(Br)cc12
inactive: ATS189 | CP185 | CP191 | CP192 | CP201 | CP237 | CP238 | CP247 | CP262 | CP265 | CP268 | CP286 | CP305 | CP335 | DIV30 | Dd2 | HB3 | P94_40 | TAB109 | TAB113

CC(C)[C@@]1(NC(=O)[C@H]2CC3c4cccc5[nH]cc(c45)C[C@H]3N(C)C2)O[C@@]2(O)C3CCCN3C(=O)[C@@H](Cc3ccccc3)N2C1=O (stereo not given in full)
active: ATS189 2.82 µM | CP185 10 µM | CP191 5.01 µM | CP192 7.57 µM | CP201 10.7 µM | CP237 1.26 µM | CP238 3.98 µM | CP247 8.91 µM | CP262 12 µM | CP265 4.47 µM | CP268 10.7 µM | CP286 3.98 µM | CP305 6.75 µM | CP335 3.79 µM | DIV30 1.51 µM | Dd2 2.82 µM | HB3 2 µM | P94_40 2 µM | TAB109 4.47 µM | TAB113 3.55 µM
